The source of these data is PMC9911399, “Two distinct binding modes provide the RNA-binding protein RbFox with extraordinary sequence specificity”.

Residue numbers refer to the chain shown, from its start. In all, about 16,000 sequences were measured (“ka relative to ugcaugu”: median about 0.096, highest 2% from about 0.35 on). The entries come from a sample that favours the highest values as a whole.

B1: CUCACAU (DNA:RNA)
RNA: GGGAGACCGGAAUUCAGAUUGUCCCUCACAUUUAAAUCCCGUCGUAGCCACCA
DNA 1: CAATCTGAATTCCGGTCTCCC
DNA 2: TGGTGGCTACGACGGGATT
B2: AUGCAGC (DNA:RNA)
RNA: B1 RNA with C25A, C27G, A28C, C29A, A30G, U31C
DNA 1: CAATCTGAATTCCGGTCTCCC
DNA 2: TGGTGGCTACGACGGGATT
B3: AGUCCCU (DNA:RNA)
RNA: B1 RNA with C25A, U26G, C27U, A28C, A30C
DNA 1: CAATCTGAATTCCGGTCTCCC
DNA 2: TGGTGGCTACGACGGGATT
B4: GAAGUCC (DNA:RNA)
RNA: GGGAGACCGGAAUUCAGAUUGUCCGAAGUCCUUAAAUCCCGUCGUAGCCACCA
DNA 1: CAATCTGAATTCCGGTCTCCC
DNA 2: TGGTGGCTACGACGGGATT
B5: UGCCAGA (DNA:RNA)
RNA: B1 RNA with C25U, U26G, A28C, C29A, A30G, U31A
DNA 1: CAATCTGAATTCCGGTCTCCC
DNA 2: TGGTGGCTACGACGGGATT
B6: UUGUUGG (DNA:RNA)
RNA: B1 RNA with C25U, C27G, A28U, C29U, A30G, U31G
DNA 1: CAATCTGAATTCCGGTCTCCC
DNA 2: TGGTGGCTACGACGGGATT
B7: GUGGUUG (DNA:RNA)
RNA: B4 RNA with A26U, A27G, C30U, C31G
DNA 1: CAATCTGAATTCCGGTCTCCC
DNA 2: TGGTGGCTACGACGGGATT
B8: GUGGUGG (DNA:RNA)
RNA: B4 RNA with A26U, A27G, C30G, C31G
DNA 1: CAATCTGAATTCCGGTCTCCC
DNA 2: TGGTGGCTACGACGGGATT
B9: GUCGUGG (DNA:RNA)
RNA: B4 RNA with A26U, A27C, C30G, C31G
DNA 1: CAATCTGAATTCCGGTCTCCC
DNA 2: TGGTGGCTACGACGGGATT
B10: UCCUUGG (DNA:RNA)
RNA: B1 RNA with C25U, U26C, A28U, C29U, A30G, U31G
DNA 1: CAATCTGAATTCCGGTCTCCC
DNA 2: TGGTGGCTACGACGGGATT
B11: UUGGUUG (DNA:RNA)
RNA: B4 RNA with G25U, A26U, A27G, C30U, C31G
DNA 1: CAATCTGAATTCCGGTCTCCC
DNA 2: TGGTGGCTACGACGGGATT
B12: UCCGUCA (DNA:RNA)
RNA: B4 RNA with G25U, A26C, A27C, C31A
DNA 1: CAATCTGAATTCCGGTCTCCC
DNA 2: TGGTGGCTACGACGGGATT
B13: GUAGCCA (DNA:RNA)
RNA: B4 RNA with A26U, U29C, C31A
DNA 1: CAATCTGAATTCCGGTCTCCC
DNA 2: TGGTGGCTACGACGGGATT
B14: ACACUGG (DNA:RNA)
RNA: B4 RNA with G25A, A26C, G28C, C30G, C31G
DNA 1: CAATCTGAATTCCGGTCTCCC
DNA 2: TGGTGGCTACGACGGGATT
B15: CCCCAGA (DNA:RNA)
RNA: B1 RNA with U26C, A28C, C29A, A30G, U31A
DNA 1: CAATCTGAATTCCGGTCTCCC
DNA 2: TGGTGGCTACGACGGGATT
B16: UAAACAG (DNA:RNA)
RNA: B1 RNA with C25U, U26A, C27A, U31G
DNA 1: CAATCTGAATTCCGGTCTCCC
DNA 2: TGGTGGCTACGACGGGATT
B17: CACGGCC (DNA:RNA)
RNA: B4 RNA with G25C, A27C, U29G
DNA 1: CAATCTGAATTCCGGTCTCCC
DNA 2: TGGTGGCTACGACGGGATT
B18: GCCUUGC (DNA:RNA)
RNA: B4 RNA with A26C, A27C, G28U, C30G
DNA 1: CAATCTGAATTCCGGTCTCCC
DNA 2: TGGTGGCTACGACGGGATT
B19: GCCUUAA (DNA:RNA)
RNA: B1 RNA with C25G, U26C, A28U, C29U, U31A
DNA 1: CAATCTGAATTCCGGTCTCCC
DNA 2: TGGTGGCTACGACGGGATT
B20: GCCUCGU (DNA:RNA)
RNA: B1 RNA with C25G, U26C, A28U, A30G
DNA 1: CAATCTGAATTCCGGTCTCCC
DNA 2: TGGTGGCTACGACGGGATT
B21: GUCGGCC (DNA:RNA)
RNA: B4 RNA with A26U, A27C, U29G
DNA 1: CAATCTGAATTCCGGTCTCCC
DNA 2: TGGTGGCTACGACGGGATT
B22: GCUUGCC (DNA:RNA)
RNA: B4 RNA with A26C, A27U, G28U, U29G
DNA 1: CAATCTGAATTCCGGTCTCCC
DNA 2: TGGTGGCTACGACGGGATT
B23: GCCUUGU (DNA:RNA)
RNA: B1 RNA with C25G, U26C, A28U, C29U, A30G
DNA 1: CAATCTGAATTCCGGTCTCCC
DNA 2: TGGTGGCTACGACGGGATT
B24: GCCUGCG (DNA:RNA)
RNA: B4 RNA with A26C, A27C, G28U, U29G, C31G
DNA 1: CAATCTGAATTCCGGTCTCCC
DNA 2: TGGTGGCTACGACGGGATT
B25: GGCCUUG (DNA:RNA)
RNA: B4 RNA with A26G, A27C, G28C, C30U, C31G
DNA 1: CAATCTGAATTCCGGTCTCCC
DNA 2: TGGTGGCTACGACGGGATT
B26: GCCUUCA (DNA:RNA)
RNA: B4 RNA with A26C, A27C, G28U, C31A
DNA 1: CAATCTGAATTCCGGTCTCCC
DNA 2: TGGTGGCTACGACGGGATT
B27: GGCGGCC (DNA:RNA)
RNA: B4 RNA with A26G, A27C, U29G
DNA 1: CAATCTGAATTCCGGTCTCCC
DNA 2: TGGTGGCTACGACGGGATT
B28: GCCUUGA (DNA:RNA)
RNA: B4 RNA with A26C, A27C, G28U, C30G, C31A
DNA 1: CAATCTGAATTCCGGTCTCCC
DNA 2: TGGTGGCTACGACGGGATT
B29: GCCUUUU (DNA:RNA)
RNA: B1 RNA with C25G, U26C, A28U, C29U, A30U
DNA 1: CAATCTGAATTCCGGTCTCCC
DNA 2: TGGTGGCTACGACGGGATT
B30: AGUUUUA (DNA:RNA)
RNA: B4 RNA with G25A, A26G, A27U, G28U, C30U, C31A
DNA 1: CAATCTGAATTCCGGTCTCCC
DNA 2: TGGTGGCTACGACGGGATT
B31: UCGAAGU (DNA:RNA)
RNA: B1 RNA with C25U, U26C, C27G, C29A, A30G
DNA 1: CAATCTGAATTCCGGTCTCCC
DNA 2: TGGTGGCTACGACGGGATT

This assay addresses T1, RBFOX1 RRM RbFoxmut (Fox-RRM*) (Homo sapiens, UniProt Q9NWB1 109-208, R118D;E147R;N151S;E152T).
T1 sequence: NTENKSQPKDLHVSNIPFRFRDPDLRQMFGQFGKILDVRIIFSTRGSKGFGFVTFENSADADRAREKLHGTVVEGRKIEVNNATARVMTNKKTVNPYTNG
Kind of assay: EMSA; HiTS-Eq, 1 nM pool, 10 min; buffer printed only for the single-RNA assays: 10 mM Tris pH 7.5, 150 mM NaCl, 3.4 mM EDTA, 0.001% NP-40, 30 C. Conditions: tags: His6 N-terminal (pET28a); label: 5' 32P. The essentials: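 Purified RbFox RRM, wild type or mutant, was incubated for 10 min in 50 µL with 1 nM of a 5′-radiolabelled RNA pool carrying 7 randomized nucleotides, whose flanks were annealed to DNA oligonucleotides, over a series of increasing protein concentrations. Unbound RNA was resolved on 8% native PAGE, cut out, reverse-transcribed, barcoded by PCR and sequenced on an Illumina HiSeq 2500. Relative association constants were derived from changes in read counts for each RNA species versus the control reaction and normalised to the cognate motif.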
For orientation: A gel shift assay detects complexes by their altered migration in electrophoresis.
In the case of B1, the binding signal was 0.0911 KA relative to UGCAUGU.

As to B2, the binding signal was 0.106 KA relative to UGCAUGU.

On to B3, for which the binding signal was 0.0659 KA relative to UGCAUGU.

B4: the binding signal was 0.0491 KA relative to UGCAUGU.

B5: the binding signal is 0.116 KA relative to UGCAUGU.

With B6, the binding signal is 0.117 KA relative to UGCAUGU.

For the molecule B7, the binding signal is 0.737 KA relative to UGCAUGU.

For the molecule B8, the binding signal was 0.15 KA relative to UGCAUGU.

With B9, the binding signal is 0.112 KA relative to UGCAUGU.

As to B10, the binding signal was 0.0776 KA relative to UGCAUGU.

B11: the binding signal was 0.65 KA relative to UGCAUGU.

With B12, the binding signal is 0.111 KA relative to UGCAUGU.

As to B13, the binding signal was 0.082 KA relative to UGCAUGU.

Regarding B14, the binding signal was 0.123 KA relative to UGCAUGU.

With B15, the binding signal is 0.0916 KA relative to UGCAUGU.

As to B16, the binding signal is 0.0612 KA relative to UGCAUGU.

As for B17, the binding signal was 0.18 KA relative to UGCAUGU.

Take B18: the binding signal is 0.387 KA relative to UGCAUGU.

As to B19, the binding signal was 0.0981 KA relative to UGCAUGU.

On to B20, for which the binding signal was 0.224 KA relative to UGCAUGU.

Regarding B21, the binding signal was 0.214 KA relative to UGCAUGU.

Consider B22, for which the binding signal was 0.239 KA relative to UGCAUGU.

On to B23, for which the binding signal is 0.714 KA relative to UGCAUGU.

Consider B24, for which the binding signal was 0.172 KA relative to UGCAUGU.

In the case of B25, the binding signal is 0.478 KA relative to UGCAUGU.

As for B26, the binding signal is 0.146 KA relative to UGCAUGU.

Regarding B27, the binding signal is 0.16 KA relative to UGCAUGU.

In the case of B28, the binding signal is 0.561 KA relative to UGCAUGU.

In the case of B29, the binding signal was 0.0724 KA relative to UGCAUGU.

Regarding B30, the binding signal is 0.101 KA relative to UGCAUGU.

As for B31, the binding signal is 0.107 KA relative to UGCAUGU.
